Results: PubChem BioAssay AID463190 (Sanford-Burnham Center for Chemical Genomics, 2010)
The whole screen tested about 330,000 compounds, of which about 7,300 (2.2%) were called active.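 Rule for the calls: active = inhibition of at least 40%; inactive = the rest.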 The list comes from a sample in which actives are over-represented; it also holds similar structures and randomly drawn compounds.

Test: growth inhibitors of tim10-1 mutant yeast, primary screen, luminescence, uHTS (AID 463190);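 note: mutant grown at 25 °C; 0% = DMSO wells with yeast and 100% = wells holding no yeast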
Settings: S. cerevisiae tim10-1 ts strain growth, BacTiter-Glo, 24 h; at 20 µM; stronger effect = higher value

inhibition, active:
Oc1c(CN2CCN(c3ccc(F)cc3)CC2)cc(Cl)c2cccnc12 45.3%
CN=c1scc(-c2cc(OC)ccc2OC)n1/N=C/c1c(C)[nH]c2ccccc12 46%
O=[N+]([O-])c1ccc(N2CCN(c3ccc(O)cc3)CC2)c(Cl)c1 40.3%
c1c2c(cc3sc(N4CCCCC4)nc13)OCCO2 43.1%
O=C(NCCc1ccc(F)cc1)c1ccc(S(=O)(=O)N2CCCCC2)cc1 41.8%
Cc1ccc(Nc2nc(-c3ccc(O)cc3O)cs2)nc1 43.9%
CCCc1cc(-c2nc(-c3ccc(C)cc3)cs2)ccn1 42.5%
CCOC(=O)CSc1nc2c(c(=O)n(Cc3ccccc3Cl)c(=O)n2C)n1C 47.6%
CC1(C)CCSC(/C=C/c2ccccc2)=N1 44.4%
COc1ccccc1C1SCCN1C(=O)c1ccc([N+](=O)[O-])cc1 (centres undefined) 41.9%
COC(=O)c1cc(S(=O)(=O)N2CCN(c3cc(C)ccc3C)CC2)c[nH]1 41.6%
COc1ccc(Cn2c(-c3ccc(Cl)cc3)c[n+]3ccccc23)cc1 48.6%
Oc1c(Cl)cc(Cl)c(Cl)c1Cc1c(O)c(Cl)cc(Cl)c1Cl 91%
CC(C)(CCl)C(=O)Nc1ccc(Sc2ccc(F)cc2)cc1 53.5%
COc1ccc(C(=O)Nc2ccc(-n3nncc3C(C)(C)C)cc2)cc1 44%
CC(=O)Oc1ccc2c(c1)C(=O)c1ccccc1C2=O 52.2%
CCCCC(=O)Nc1nc(C)c(-c2csc(Nc3ccc(Cl)cc3)n2)s1 42.5%

inhibition, inactive:
COc1ccc(N2CCN(C(=O)COC(=O)c3cccc(S(=O)(=O)Nc4ccccc4OC)c3)CC2)cc1 19.1%
CN(CC(=O)Nc1cccc(F)c1)C(=O)C1CSC2(C)CCC(=O)N12 (centres undefined) 2.74%
COc1ccc(NC(=O)CN(C)C(=O)CNC(=O)C2CCCCC2)cc1 3.37%
CC(C)Cc1nnc(NC(=O)CN2C(=O)NC3(CCCCC3)C2=O)s1 -6.92%
O=C(CS(=O)(=O)c1ccccc1)Nc1ccc(S(=O)(=O)Nc2ccccn2)cc1 0.086%
COc1ccc(OCC(=O)NNC(=O)C2CCC2)cc1 -8.95%
Cc1ccc(S(=O)(=O)NC2CCCCCC2)cc1 21.3%
O=C(Cn1cnc2c(OCc3ccccc3)ncnc21)NCc1nc2ccccc2[nH]1 -4.29%
COc1ccc(CNC(=O)CCn2cccc2)cc1 9.29%
CCOC(=O)c1cc2cc(-c3c(C(=O)OCC)oc4cc(O)cc(O)c4c3=O)ccc2o1 27.5%
CC(C)(C)OC(=O)C[C@@H]1C/C=C\C[C@@H](CC(=O)N[C@H](CO)Cc2ccccc2)C(=O)NCCOC1=O -5.51%
O=C(Nc1cc(S(=O)(=O)N2CCOCC2)ccc1Cl)c1cc(=O)c2ccccc2o1 19.5%
Cc1ccc(-c2cc(C(=O)N3CCc4ccccc4C3)no2)cc1 18.4%
Cc1ccc(CC(=O)Nc2cccc(C#N)c2)cc1 22.1%
CC1CCCN(C(=O)c2ccc3c(c2)C(=O)N(CCC2=CCCCC2)C3=O)C1 (centres undefined) 24.8%
CCc1cccc2c(C=C(C#N)C#N)cn(CC(=O)N3CCCCC3)c12 18%
C=CCn1c(SCC(=O)NC)nnc1C12CC3CC(CC(C3)C1)C2 11.2%
COc1ccc(S(=O)(=O)N2CCN(CC(=O)N3CCOCC3)CC2)cc1OC -6.09%
O=S(=O)(NC1CCCCC1N1CCN(c2ccccc2F)CC1)c1ccccc1 (centres undefined) 21.7%
COCCn1cnc2c1c(=O)n(CC(=O)NN)c(=O)n2Cc1ccccc1 10.9%
Cc1cc(SCc2c(F)cccc2Cl)nc(=O)[nH]1 6.52%
OCC[C@H]1C[C@H](O)[C@@H](O)[C@]2(Cc3ccccc3CO2)O1 19%
Fc1cccc(CSc2nnc3ccc(-c4ccncc4)nn23)c1 16.3%
CC(C)N(C(=O)CN1CCN(S(=O)(=O)c2ccc(Br)s2)CC1)C(C)C 16.4%
Cn1c(CN2CCOCC2)nc2cc(NC(=O)c3ccc(Cl)cc3)ccc21 15.9%
CCC1CCCCN1C(=O)CSc1nc2c(c(=O)n(C)c(=O)n2C)n1C (centres undefined) 0.551%
CN(C)CCCCCN(C)Cc1cc2ccccc2o1 18.5%
CCOC(=O)c1cn(CC)c2cc(F)c(F)cc2c1=O -8.23%
CC(=O)Nc1ccccc1OC(=O)N1CCOCC1 -3.71%
C#C[C@]1(O)CC[C@H]2[C@@H]3CCC4=CC(=O)CC[C@@H]4[C@H]3CC[C@@]21CC 12.4%
Cc1cc(C)cc(OCC(=O)O/N=C(\N)Cc2ccc([N+](=O)[O-])cc2)c1 19.4%
CCc1[nH]nc(C(=O)N2CCCC(CO)(Cc3ccc(F)cc3F)C2)c1C (centres undefined) 24.1%
N/C(=N\S(=O)(=O)c1cc(C(F)(F)F)cc(C(F)(F)F)c1)c1cccs1 5.1%
Cc1ccc(S(=O)(=O)NCCC(=O)NCc2ccc(Cl)cc2)cc1C 8.85%
O=C(CN1CCCCCC1)NCCN1C(=O)S/C(=C\c2ccccc2Cl)C1=O 12.4%
Cc1ccc(-c2csc(NCCc3nc4cc(Cl)c(Cl)cc4n3CCOCCO)n2)cc1 33.4%
N#Cc1ccc(CSc2ncccn2)cc1 -2.68%
Cc1cc([N+](=O)[O-])nn1CCCC(=O)Nc1cccnc1Cl 16.8%
COc1ccccc1Nc1ncnc2c1oc1ccccc12 3.5%
O=C1C(Cc2ccc(O)cc2)NC(=S)N1Cc1ccccc1 (centres undefined) -2.4%
CCCc1[nH]nc2c1C(c1ccc(OC)c(Cn3nc(C)c(Br)c3C)c1)C(C#N)=C(N)O2 (centres undefined) 11.3%
C=CCn1c(SCC(=O)Nc2ccc(NC(C)=O)cc2)nc2sc(C)c(C)c2c1=O 15.8%
C[C@H](CO)N1C[C@H](C)[C@@H](CN(C)C(=O)Nc2ccc3c(c2)OCO3)Oc2c(cccc2N(C)C)C1=O 12.3%
Fc1ccccc1OCCSc1nc2ccccc2o1 27.5%
Cc1cc([N+](=O)[O-])c(-c2ccc(/C=N/n3cnnc3)o2)cc1Cl 16.2%
C=Cn1c(C(=O)O)ccc1-c1ccc(OC)cc1 4.85%
O=C(CN1CCCC1)Nc1sc2c(c1C(=O)Nc1ccccc1)CCCC2 2.11%
NC(=O)c1ccsc1NC(=O)c1ccco1 -3.6%
O=C(CCN1C(=O)c2ccncc2C1=O)Nc1cc(F)ccc1F 7.78%
CCOc1ccc(NC(=O)CN(C)C(=O)Cn2c(=O)cnc3ccccc32)cc1OCC -8.6%
CC(C)Oc1ccc(C(CC(=O)N2CCOCC2)C(C)C)cc1 (centres undefined) 1.61%
CCCCN=C1C([N+](=O)[O-])=CC=C2C1=NC1(CCCCC1)N2O 9%
CCN(C(=O)Cc1c(C(=O)O)n(CC)c2ccccc12)c1ccccc1C 19.7%
COc1ccc(CN2C(=O)C(C)S/C2=N/N=C/c2ccco2)cc1 (centres undefined) 19.3%
O=C(N/N=C/c1ccc(OCC2COCCO2)cc1)c1ccc(Br)cc1 (centres undefined) -0.668%
CC(=O)Oc1c(C(=O)c2nnc(C)o2)c(=O)n(Cc2ccccc2)c2ccccc12 7.1%
Cc1cccc(C(=O)N2CCc3c([nH]c4ccccc34)C2CC(C)C)n1 (centres undefined) 10.6%
CNC(=O)N1c2ccccc2C=Cc2ccccc21 -1.34%
Cc1nc(/N=C(\N)NC(=O)NC2CCCCC2)nc2ccccc12 -11.5%
CC1CCN(CC(=O)c2c[nH]c3ccccc23)CC1 16%
COC(=O)c1c(C(=O)OC)c(-c2cccc(C)c2)n2c1CS(=O)C2 (centres undefined) 10.8%
CC(C)C(OC(=O)c1cccs1)C(=O)NC1CCCCC1 (centres undefined) 14.5%
CN1CCN(S(=O)(=O)c2ccc(N3CCN(S(=O)(=O)c4cccs4)CC3)nc2)CC1 -3.27%
CN(C(=O)COC(=O)CNC(=O)C12CC3CC(CC(C3)C1)C2)c1ccccc1 4.63%
C[N+]1(CC(O)COc2ccccc2)CCN(C(=O)c2ccc([N+](=O)[O-])cc2)CC1 (centres undefined) -0.233%
Cc1cc(C)cc(C(=O)NC(=S)Nc2ccc3[nH]c(=O)[nH]c3c2)c1 12.4%
Cc1cc(Nc2ccc(Br)cc2)nc2ccccc12 29.6%
COc1ccccc1OCCC(=O)OCC(=O)NC(=O)NC(C)(C)C 17.9%
CCc1ccccc1NC(=O)CCOc1ccccc1 11.8%
O=C(CCCN1C(=O)CCC1=O)Nc1ccc(Cl)c(C(F)(F)F)c1 -0.021%
COc1ccc(NC(=O)/C(Cl)=C(/Cl)S(=O)Cc2ccc(C)cc2)cn1 (centres undefined) 30.1%
Cc1c(C)n(Cc2ccc(Cl)cc2)c2ccc(C(=O)NCCCN3CCOCC3)cc12 5.97%
O=C(/C=C/c1c(F)cccc1Cl)Nc1nn[nH]n1 10.7%
Cc1ccc(Nc2c(F)c(F)c(F)c(F)c2C(=O)O)c(C)c1 -6.12%
CCC(=O)c1cn(CCOc2ccccc2OC)c2ccccc12 4.25%
COc1ccc(-c2cc(C)nc3nc(N)nn23)cc1 10.4%
CCOC(=O)CCCCCC(=O)Nc1ccc2c(c1)CC(=O)N([C@@H](C)CO)C[C@H](C)[C@@H](CN(C)Cc1ccccc1)O2 -5.39%
